Rows were chosen to be rich in hits. Some 1% of all compounds tested hit in one or more screens of this group.
WNV protease inh: WNV NS2B-NS3 proteinase inhibition; P06935; WNV NS2B-NS3 protease, fluorogenic substrate Ex360/Em465; stronger effect = lower value; z-score (test concentration not listed); 65,000 compounds, 0.18% hits; in the data active means z-score below about -3
SKBR3 24h inh: SK-BR-3 proliferation inhibitors | viability, % at 10 µM | 41,000 compounds, 0.47% hits | SK-BR-3 viability, CellTiter-Glo ATP luminescence, 24 h; stronger effect = lower value;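 active means viability at or below the median of all test compounds minus 3 SD, in both replicates if run twice, cut at about 45% in these data; inconclusive means duplicate replicates that disagree with each other; inactive means viability above that cutoff in every replicate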
Hsp90 inh: displaces geldanamycin probe from tumor Hsp90. inhibition, % at 30 µM. NCI-N417 lysate Hsp90, Cy3B-geldanamycin FP displacement. 64,000 compounds, 0.35% hits;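 active means inhibition above 50%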
DUSP1 inh: human dual specificity phosphatase 1 inhibition; P28562; recombinant MKP-1, OMFP hydrolysis fluorescence; inhibition, %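 (compounds tested at a single concentration somewhere between 10 and 100 µM)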; 65,000 compounds, 0.15% hits; AID 374;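 active means inhibition above about 50%, limit read from the data; inconclusive means inhibition over screen mean plus 3 SD, below that limit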
Cdc25B block: human M-phase inducer phosphatase 2 inhibition | P30305 | recombinant Cdc25B, OMFP fluorescence Ex485/Em525 | inhibition, %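 (compounds tested at 10 µM final in the well)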 | 65,000 compounds, 0.1% hits | AID 368; in the data active means inhibition above about 50%
Target sequence (P30305 whole entry, looked up): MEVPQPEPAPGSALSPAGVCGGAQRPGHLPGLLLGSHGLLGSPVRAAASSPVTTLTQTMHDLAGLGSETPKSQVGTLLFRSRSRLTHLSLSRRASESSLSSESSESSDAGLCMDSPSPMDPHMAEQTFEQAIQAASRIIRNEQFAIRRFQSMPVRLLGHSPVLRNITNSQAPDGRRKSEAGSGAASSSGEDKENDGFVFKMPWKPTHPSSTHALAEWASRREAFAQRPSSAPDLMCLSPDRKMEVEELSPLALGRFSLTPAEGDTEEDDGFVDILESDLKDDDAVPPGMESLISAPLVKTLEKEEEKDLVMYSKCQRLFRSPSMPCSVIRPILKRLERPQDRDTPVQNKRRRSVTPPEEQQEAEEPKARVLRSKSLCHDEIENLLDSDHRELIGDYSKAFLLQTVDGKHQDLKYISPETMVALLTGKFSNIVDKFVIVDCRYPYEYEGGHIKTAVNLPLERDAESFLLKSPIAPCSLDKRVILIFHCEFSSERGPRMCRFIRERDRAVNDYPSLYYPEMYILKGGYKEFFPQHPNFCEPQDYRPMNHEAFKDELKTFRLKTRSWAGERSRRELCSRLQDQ
Hits are given with their value; - = inactive; ? = inconclusive; . = no result shown; ! = a repeat was not active.

SMILES | WNV protease inh | SKBR3 24h inh | Hsp90 inh | DUSP1 inh | Cdc25B block
O=c1nccc(NCc2ccco2)[nH]1 | - | - | - | - | -
COc1cccc(CNC(=O)C2CCN(S(=O)(=O)c3ccc4c(c3)CCC(=O)N4)CC2)c1 | -3.3 | . | - | - | -
CCCCn1c(SCc2c(C)noc2C)nc2cc(S(N)(=O)=O)ccc21 | - | . | - | - | -
Cc1noc(C)c1COc1ccc(C(=O)OCc2nnc(-c3ccc(Cl)cc3)o2)cc1 | - | . | - | - | -
CCOc1ccc(NCC(=O)Nc2ccc(C)cc2C)cc1 | - | - | 52.1 | - | -
CCOC(=O)C(C(C)=O)c1c(Br)c(O)c(O)c2c(C(=O)c3ccc(C)cc3)coc12 (stereo not given) | - | ? | - | - | -
Cc1ccc(S(=O)(=O)n2nc(OC(=O)c3ccco3)cc2N)cc1 | -5.3 | . | - | - | -
CN(C)CCCN1C(=O)C(=O)/C(=C(/O)c2ccc(OCc3ccccc3)cc2)C1c1cccnc1 (stereo not given) | - | - | 77.6 | - | -
O=C1c2ccccc2-c2onc3ccc(NCc4ccco4)c1c23 | - | - | 50.2 | - | -
Oc1cc2c(c(Cl)c1O)CCNCC2c1ccccc1 (stereo not given) | . | . | 82 | . | .
CC(C)(C)[C@]1(O)CCN2C[C@H]3c4ccccc4CCc4cccc(c43)[C@@H]2C1 | . | . | - | . | .
CCN(CC)c1nc(N)nc(NS(=O)(=O)c2ccc(Cl)cc2)n1 | - | . | - | - | -
CCOC(=O)CS(=O)(=O)c1nc(-c2ccc(F)cc2)cc(C(F)(F)F)n1 | - | 25.8 | - | - | -
CN(C)/C=C1/Sc2ccccc2C1=O | -4.06 | - | . | - | -
COc1cccc(NC(=O)N2CCC(C(N)=O)(N3CCCCC3)CC2)c1 | - | 39.5 | - | - | -
COc1ccc2[nH]c(=O)c(CN(CCN(C)C)C(=O)NCc3ccccc3)cc2c1 | - | . | - | - | -
Oc1ccc(C2CNCCc3c2cc(O)c(O)c3Cl)cc1 (stereo not given) | . | . | 75 | . | .
O=C(Nc1ccccc1)c1cccnc1N1CCOCC1 | - | . | - | - | 53.2
CCN(Cc1ccccc1)C(=O)CCCOc1ccccc1 | - | . | - | - | -
CC1=CC(C)(C)Nc2ccc(OC(=O)c3cccnc3)cc21 | - | . | - | - | -
COCc1nnc(NC(=O)c2ccc(S(=O)(=O)N(C)C3CCCCC3)cc2)o1 | - | 26.6 | - | - | -
COc1ccccc1CC(=O)N(CCC#N)CCC#N | - | - | - | - | -
O=C(CCc1ccccc1)Nc1nc2n(n1)C(c1ccc(Cl)cc1)CC(=O)N2 (stereo not given) | -3.4 | - | - | - | -
COc1ccc(S(=O)(=O)N2CCC(C(=O)N3CCCCCC3)CC2)cc1 | - | - | - | - | -
CCCN1C(=O)c2cc(C(=O)NCCc3cccc(C)c3)ccc2C1O (stereo not given) | - | . | - | - | -
SMILES | WNV protease inh | SKBR3 24h inh | Hsp90 inh | DUSP1 inh | Cdc25B block
COC(=O)C1(S(=O)(=O)c2ccc(C)cc2)CCOCC1 | - | . | - | - | -
N#Cc1ccc(CSc2nnc(Nc3ccccc3)s2)cc1 | - | . | 85.0 | - | -
CCOC(=O)c1c(C)n(C)c2ccc(O)c(CN3CCCCC3)c12 | - | - | - | - | -
Cc1ccc(S(=O)(=O)Nc2ccc3oc(=O)sc3c2)c(C)c1 | - | . | 55.9 | - | -
COCCN(CCOC)S(=O)(=O)c1ccc(C(=O)Nc2nnc(C)o2)cc1 | - | 19.2 | - | - | -
CCn1c(CSc2nnc3ccccn23)nc2cc(C(=O)O)ccc21 | - | . | 138 | - | -
Cc1ccc(C)c2[nH]c(=O)c(CN(CCCN(C)C)C(=O)NCc3ccccc3)cc12 | - | 43.9 | - | - | -
Cc1nnc(NC(=O)c2ccc(S(=O)(=O)N(C)Cc3ccccc3)cc2)o1 | - | 30.9 | - | - | -
O=C(O)[C@@H]1C[C@@H](C(=O)O)N1 | . | . | - | . | .
CCOC(=O)c1cnc(SC2CCc3ccccc3C2=O)nc1N (stereo not given) | - | - | 56 | - | -
COc1ccc(CNc2cc(C)nc3ncnn23)c(OC)c1 | - | 40 | - | - | -
CC1(C)CC(=O)C(C=NCCCN2CCOCC2)=C(O)C1 | - | - | - | - | -
COc1ccc(-c2[nH]ncc2-c2ccc3c(c2)OCCO3)c(O)c1 | - | - | - | - | -
CC(C)CCN(C)C1CCN(S(=O)(=O)c2cccc(C(F)(F)F)c2)CC1 | - | . | - | - | -
O=C(NC1CC1)c1ccc(CS(=O)(=O)c2c(Cl)cccc2Cl)o1 | - | . | - | - | -
FC(F)(F)c1ccc(N2CCOCC2)c(NC2=NCCCCC2)c1 | - | . | - | - | -
COc1ccc(N=CC2=C(O)CCCC2=O)cc1 | -4.23 | . | - | - | -
COc1ccccc1-c1nnc2n1N=C(c1ccc(O)c(O)c1)CS2 | - | - | 65.5 | - | -
CCOc1cc(N2CCOCC2)c(OCC)cc1NC(=O)c1cc(-c2ccco2)nc2ccccc12 | - | 44 | . | - | -
CC1=CC(C)(C)Nc2ccc(OC(=O)c3ccco3)cc21 | - | 13.6 | - | - | -
CN(C)CC(C(=O)c1ccccc1)c1ccccc1 (stereo not given) | - | 6.4 | - | - | -
CCC(NC(C)C)C(O)c1ccc(O)c(O)c1 (stereo not given) | - | - | 59! | - | -
CCOC(=O)N1CCC(NC(=O)CSCc2nc(-c3sccc3C)oc2C)CC1 | - | . | 98 | - | -
CC(C)(C)C(=O)Oc1cc(N)n(S(=O)(=O)c2ccc(F)cc2)n1 | - | - | - | - | -
Cc1cc(C)c(S(=O)(=O)N2CCN(C)CC2)c(C)c1 | - | - | - | - | -
SMILES | WNV protease inh | SKBR3 24h inh | Hsp90 inh | DUSP1 inh | Cdc25B block
O=c1cc(-c2c(F)c(F)c(F)c(F)c2F)oc2c(F)c(F)c(F)c(F)c12 | - | 34 | . | - | -
O=C(CCc1ccccc1)Nc1nc2n(n1)C(c1ccccc1)CC(=O)N2 (stereo not given) | - | - | - | - | -
N=c1n(CCN2CCCCC2)c2ccccc2n1CC(O)c1cccc(Br)c1 (stereo not given) | - | 43.6 | - | - | -
COc1cc2[nH]c(=O)n(CCC(=O)N3CCN(c4cccc(C)c4C)CC3)c(=O)c2cc1OC | - | 4.9 | . | - | -
CCOC(=O)C1=C(C)OC(N)=C(C(=O)OCC)C1c1cccnc1 (stereo not given) | - | - | 72 | - | -
O=C(Nc1nc(-c2ccc3c(c2)OCO3)cs1)C1COc2ccccc2O1 (stereo not given) | - | . | 91.1 | - | -
Cn1c(CSc2nnc(SCc3ccccc3)s2)nc2ccccc21 | - | - | - | - | 73.9
O=C(Nc1ccc(O)cc1)c1ccc(C(=O)c2ccccc2)o1 | - | - | - | - | -
CC(=O)Nc1nc2ccccc2n1CCOc1ccccc1Cl | -5.6 | . | - | - | -
Oc1ccc(-c2onc(C(F)(F)F)c2-c2cscn2)c(O)c1 | - | . | 65 | - | -
O=c1[nH]ccc2c(O)cccc12 | . | . | - | . | .
